Source: PubChem
This is a sample that favours compounds with a hit; in the whole collection about 2.3% have one here.
M1 antag = blocks human M1 muscarinic receptor; CHO-K1 hM1, Fluo-8 calcium fluorescence, ACh EC80 antagonist; inhibition, % at 3 µM; 1.3% of 360,000 active; AID 588852;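 active means percent inhibition above its own plate's cutoff, namely the mean of that plate's compound wells plus 3 SD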;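 further: peak over basal fluorescence ratio during 140 s after agonist addition; 0% = ACh EC80 plus DMSO and 100% = DMSO alone without agonist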
Target sequence (P11229 whole entry, looked up): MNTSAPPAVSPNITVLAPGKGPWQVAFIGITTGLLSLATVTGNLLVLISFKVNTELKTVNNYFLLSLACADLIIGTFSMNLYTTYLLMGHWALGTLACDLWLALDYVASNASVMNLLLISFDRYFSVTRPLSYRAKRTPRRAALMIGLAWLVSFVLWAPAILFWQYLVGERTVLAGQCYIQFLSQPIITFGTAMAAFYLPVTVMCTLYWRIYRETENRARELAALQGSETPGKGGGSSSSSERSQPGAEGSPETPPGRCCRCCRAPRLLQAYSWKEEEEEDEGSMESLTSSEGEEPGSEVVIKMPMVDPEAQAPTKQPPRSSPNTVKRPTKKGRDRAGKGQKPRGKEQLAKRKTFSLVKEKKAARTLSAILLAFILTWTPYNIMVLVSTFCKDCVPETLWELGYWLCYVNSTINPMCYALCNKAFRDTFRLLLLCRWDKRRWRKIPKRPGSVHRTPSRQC
CHRM1 PAM = potentiates human M1 receptor response to acetylcholine. P11229. CHO-K1 hM1, Fluo-8 calcium fluorescence, ACh EC20; 0% = ACh EC20, 100% = maximal ACh. 0.088% of 360,000 active. activation, % at 3 µM; in the data active means activation above about 19%, passing the limit was not always enough
CHO-K1 Ca antag = M1 antagonist counterscreen hit in parental CHO-K1 cells. ATP-induced calcium, Fluo-8 fluorescence. inhibition, % at 3 µM. 0.6% of 360,000 active;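 active means inhibition above a per-plate cutoff, the plate's mean sample inhibition plus 3 SD, cut at about 24% in these data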;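 further: 0% = DMSO plus EC80 ATP and 100% = DMSO alone without ATP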
CHO-K1 Ca PAM = M1 PAM counterscreen hit in parental CHO-K1 cells; activation, % at 3 µM; 0.02% of 360,000 active; AID 602247; ATP EC20, Fluo-8 calcium fluorescence; 0% at ATP EC20, 100% at ATP max;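 active means activation above the run cutoff, the mean activation of all test compounds plus 3 SD, cut at about 40% in these data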;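 further: peak over basal fluorescence ratio in a 140 s read after ATP addition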
M1 ag = human M1 muscarinic receptor agonism. CHO-K1 hM1, Fluo-8 calcium fluorescence, agonist mode; 0% DMSO, 100% acetylcholine EC100. 0.33% of 360,000 active. P11229. AID 588814. activation, % at 3 µM;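 active means activation above the run's mean compound activation plus 3 SD, cut at about 16% in these data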;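 further: peak over basal fluorescence ratio within a 140 s kinetic read after compound addition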
CHO-K1 Ca ag = nonselective activator or artifact in parental CHO-K1 cells; AID 602248; activation, % at 3 µM; 0.48% of 360,000 active; Fluo-8 calcium fluorescence; scaled to maximal ATP response, vehicle zero; in the data active means activation above about 15%;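 further: untransfected CHO-K1 host cells lacking M1 receptor as counterscreen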
* = called active by the depositor; . = no result shown; ! = repeats disagree.

SMILES | M1 antag | CHRM1 PAM | CHO-K1 Ca antag | CHO-K1 Ca PAM | M1 ag | CHO-K1 Ca ag
CN(CC(=O)Nc1ccc(Cl)cc1)C(=O)C1CCCC1 | -8.2 | 5.9 | -0.9 | -8.4 | 0.7 | 0.6
Cc1cccc2cc(-c3ccccc3)c(-c3ccccc3)c[n+]12 | 52.4* | -22.6 | -5.8 | 11.8 | -9.0 | 0.2
Cc1onc(-c2ccccc2)c1C(=O)NNC(=S)NC(=O)c1ccc(Cl)cc1Cl | 16.1 | -27.6 | 1.2 | -12.3 | 90.3* | 25.7*
Nc1nnc(SCc2ccc(Cl)cc2)s1 | 28.0* | -11.1 | 20.1 | -7.5 | -4.8 | 0.6
CCN=C(Nc1ccc2c(c1)OCO2)SC1CC(=O)N(c2ccc(OC)cc2)C1=O (centres undefined) | 26.7* | -6.6 | 3.6 | 9.7 | 0.3 | 3.9
Cc1ccc([N+](=O)[O-])c(OCCN2C(=O)NC(C)(C)C2=O)c1 | -12.9 | 8.1 | -1.2 | -5.4 | -4.1 | -0.1
CC(C(=O)N1CCN(Cc2ccc3c(c2)OCO3)CC1)n1cc([N+](=O)[O-])cn1 (centres undefined) | -2.6 | 2.8 | -18.5 | 2.3 | -7.0 | 7.2
COc1ccc(CC(=O)NC(C)c2nnc(SCC(=O)Nc3nc(C)cs3)n2C)cc1 (centres undefined) | 4.9 | 8.8 | 30.6* | -6.4 | -3.8 | -0.1
O=C(Nc1cccc(Cl)c1N1CCOCC1)c1cccnc1Cl | -2.5 | 11.0 | -0.7 | 7.6 | 4.4 | 21.9*
Cc1cc(S(=O)(=O)Nc2ccc(C(=O)NC3CC3)cc2)ccc1F | -13.7 | 5.9 | 3.3 | 11.8 | 1.3 | 0.4
CCCCNC(=O)c1ccc(NS(=O)(=O)c2ccc3[nH]c(=O)[nH]c3c2)cc1 | -5.8 | 5.3 | 3.2 | 2.1 | -0.9 | 0.4
Cc1ccc2nc(N(CCCN(C)C)C(=O)c3ccco3)sc2c1 | -5.2 | 4.3 | -6.2 | 26.4 | 3.9 | 1.0
Cc1ccc(NC(=O)N(C2=NCC(C)S2)c2ccccc2)cc1 (centres undefined) | 8.3 | -8.4 | -7.0 | 5.5 | -6.0 | 1.2
COCc1ccc(C(=O)N(C)CC2CCCN(CCc3ccc(Cl)cc3)C2)o1 (centres undefined) | 23.4 | -14.8 | -15.7 | 27.0 | -6.8 | 1.8
Cc1cccc(N2CCN(CC(O)COCc3cccs3)CC2)c1C (centres undefined) | 7.7 | -5.9 | -1.9 | -4.9 | -7.3 | 0.5
CN(C)CCCN(C(=O)c1ccco1)c1nc2c(F)cc(F)cc2s1 | 2.9 | 2.0 | -10.5 | -9.5 | 7.1 | 0.8
COCc1c(C(=O)OCC(=O)N2c3ccccc3NC(=O)C2(C)C)oc2ccccc12 | 16.2 | -9.0 | 30.0* | -3.9 | 0.2 | 4.3
COC(C[C@H]1O[C@@H]1[C@H](O)COCc1ccccc1)OC | -0.1 | 1.2 | 5.3 | 4.2 | -1.7 | -0.3
O=C(Cc1ccccc1)NCC(=O)Nc1ccccc1Br | -13.4 | 14.4 | -10.3 | 5.4 | -3.7 | 1.8
Cc1ccc(C(OCC(O)CNCc2ccc(F)cc2)c2ccccc2)cc1 (centres undefined) | 8.1 | 3.3 | 35.6* | 11.5 | 7.5 | 17.4*
Cc1ccc(NC(=O)c2cc([N+](=O)[O-])ccc2N2CCCC2)cc1 | 6.0 | -1.8 | 1.4 | 16.6 | -2.8 | 16.9*
COc1ccccc1C(CNC(=O)c1ccc(NS(=O)(=O)c2ccc(F)c(C)c2)cc1)N1CCCC1 (centres undefined) | 22.0 | -12.9 | -0.7 | 7.2 | -6.3 | 0.1
Cc1nnc(SCc2cc(=O)n3[nH]cnc3n2)s1 | 11.2 | -5.7 | 24.8* | -6.6 | -2.0 | -0.3
CCC1(c2ccccc2)NC(=O)N(CC(=O)Nc2ccccc2N2CCCC2)C1=O (centres undefined) | -13.6 | 9.8 | 10.4 | -7.9 | 12.8 | 4.9
O=C(CCCN1C(=O)NC2(CCCC2)C1=O)Nc1ccc(F)cc1 | 9.9 | 8.5 | 3.6 | 1.0 | -1.1 | 0.1
SMILES | M1 antag | CHRM1 PAM | CHO-K1 Ca antag | CHO-K1 Ca PAM | M1 ag | CHO-K1 Ca ag
CC1CCN(C(C)C(=O)Nc2cc(S(=O)(=O)N3CCCCC3)ccc2Cl)CC1 (centres undefined) | -8.3 | 2.1 | -11.9 | 10.8 | -3.1 | 0.2
Cc1[nH]c2ccccc2c1CCN(Cc1cccnc1)C(=S)NC(C)(C)C | 15.5 | -6.9 | -4.0 | -6.2 | -7.8 | 1.4
CCOC(=O)C1=C[C@@H](C(C)(C)C)N(S(=O)(=O)c2ccc(C)cc2)[C@H]1c1ccc(C)cc1 | 25.0 | -14.7 | 12.9 | 14.8 | -4.8 | 0.9
O=C(Nc1ccc(Cl)cc1)N1CCC(c2nc(-c3cccs3)no2)CC1 | 13.4 | -14.2 | -6.4 | 3.0 | -8.9 | 6.0
CCOC(=O)C1CCN(CC(O)COc2ccc(S(=O)(=O)N3CCCC3)cc2[N+](=O)[O-])CC1 (centres undefined) | 39.5* | -23.8 | -7.8 | 3.7 | -8.5 | 0.8
O=C(NC(NNc1ccc([N+](=O)[O-])cc1)(C(F)(F)F)C(F)(F)F)c1ccc(Cl)cc1 | 33.6* | -12.6 | 21.4 | -9.2 | 2.5 | 8.7
CCOC(=O)C1CCCN(C(=O)Nc2ccccc2)C1 (centres undefined) | 10.8 | -23.0 | -11.3 | -3.4 | 54.4* | 0.0
O=C(c1ccco1)N1CCN(C(=O)C2CC(=O)N(c3ccccc3)C2)CC1 (centres undefined) | -1.1 | 3.8 | 7.9 | 9.7 | -2.0 | 0.4
CCOC(=O)CSc1nc2sc3c(c2c(=O)n1-c1ccc(OCC)cc1)CCN(C)C3 | -7.1 | 8.9 | -5.6 | 1.3 | -6.4 | -0.5
CC(=O)Nc1ccc(S(=O)(=O)N2CCN(c3cc(C)ccc3C)CC2)cc1 | -10.2 | -0.1 | -6.8 | 9.8 | 0.4 | 3.4
COc1ccc(S(=O)(=O)N2CCN(c3nn(C)c(=O)n(C)c3=O)CC2)cc1 | -11.0 | 7.7 | 4.7 | 1.7 | -0.3 | 1.2
CCOc1ccc(-n2c(-c3ccc(Cl)cc3)c[n+]3c2SCC3)cc1 | 50.2* | -19.3 | -16.0 | 17.9 | -6.7 | 0.6
CC[n+]1c(C)cc(C)n1-c1ccccc1 | 7.2 | -3.4 | -10.6 | 6.7 | -6.8 | -0.5
O=C(c1ccc(S(=O)(=O)Nc2ccc(F)cc2)cc1)N1CCN(c2ccccn2)CC1 | 37.0* | -19.6 | 9.6 | -12.1 | -0.4 | 16.7*
Cc1cc2cc(CNC(=O)c3cccc([N+](=O)[O-])c3)ccc2n1C | -5.5 | 3.4 | 15.0 | 5.0 | -7.2 | 0.5
COc1ccc(C2CC(c3cccs3)=NN2C(=O)CSc2nnnn2C)cc1OC (centres undefined) | 8.0 | -6.4 | 5.6 | 7.8 | -3.3 | 15.3*
O=c1[nH]c(=S)[nH]c2c1[C@H](CCc1cccc(Cl)c1)O[C@H](C1CCCC1)C2 | . | . | -31.5 | 40.6* | . | 1.9
C(=C\c1ccco1)/C=N/n1cnnc1 | -4.5 | 10.2 | 26.2* | -8.8 | 2.5 | 0.4
Cc1nc2ccc(S(=O)(=O)Nc3cccc(-c4nc5cccnc5s4)c3)cc2s1 | 23.7 | -16.4 | 30.0* | -8.5 | 3.0 | 5.5
CCOC(=O)c1cccc(NC(=O)COc2nsnc2N2CCOCC2)c1 | -3.5 | -2.6 | -0.5 | 3.5 | 1.1 | 8.9
O=C(CC[C@H]1O[C@@H](n2cnc3c(NC(=O)c4ccccc4)ncnc32)[C@H](O)[C@@H]1O)NCCc1cc2ccccc2[nH]1 | 12.3 | 2.5 | 27.2* | -6.7 | 6.2 | 0.2
